Measurements: PubChem BioAssay (EPA / NIEHS)
Active and inactive are the calls of the source. How the source made its calls: active means hit-call score of the fitted dose curve at least 0.9, where 1 is the maximum; inactive means score below 0.9.

Tests used:
[1] = ATG_GLI_CIS: Attagene CIS-FACTORIAL HepG2 Assay for human Zinc Finger Protein GLI1 (AID 2282945); conditions: HepG2, Attagene cis-factorial reporter mRNA, GLI element; actives raise or lower the signal
Method in brief: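 Transiently transfected HepG2 cells report endogenous transcription factor activity via cis-element-driven reporter units. After 24 h compound exposure, reporter mRNA was measured by RT-PCR with capillary electrophoresis; bidirectional fitting against DMSO baseline.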

[2] = ATG_GRE_CIS: Attagene CIS-FACTORIAL HepG2 Assay for human Glucocorticoid Response Elements (GRE) (AID 2282947); conditions: HepG2 GRE cis-reporter, Attagene multiplex mRNA; actives raise or lower the signal
Method in brief: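 Read-out: fluorescent reporter-transcript fragments separated by capillary electrophoresis after RT-PCR. Transiently transfected HepG2 cells carrying cis-element-driven reporter units were dosed for 24 h; gain or loss of signal fitted against DMSO control.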

[3] = ATG_ISRE_CIS: Attagene CIS-FACTORIAL HepG2 Assay for human Interferon Regulatory Factor 1 (IRF1) binding to an Interferon-Stimulated Response Element (ISRE) (AID 2282948); conditions: HepG2 ISRE cis-reporter (Attagene), mRNA transcription readout; actives raise or lower the signal
Method in brief: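 Uses HepG2 liver cells transfected with cis-regulated reporters and measures mRNA 24 h post-dosing through RT-PCR, primer-extension labelling and capillary electrophoresis, with DMSO as negative control.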

[4] = ATG_M_32_CIS: Attagene CIS-FACTORIAL HepG2 Assay for M32 Transcription Factor (Internal Marker) (AID 2282949); conditions: HepG2 Attagene cis-factorial M32 reporter, mRNA; actives raise or lower the signal;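 further: background control marker of the multiplexed CIS panel rather than a real target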
Method in brief: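 Transient MRTU transfection of HepG2; 24 h compound treatment; TriZol RNA, oligo(dT) RT, reporter PCR, 6-FAM primer extension, HpaI cut, CE. Gain/loss of signal vs DMSO.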

[5] = ATG_M_06_CIS: Attagene CIS-FACTORIAL HepG2 Assay for M06 Transcription Factor (Internal Marker) (AID 2282950); conditions: HepG2 Attagene CIS-FACTORIAL M06 internal marker reporter; actives raise or lower the signal
Method in brief: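 Steps: transfect HepG2 with multiplexed cis-element reporter constructs; dose chemical 24 h; extract RNA with DNase treatment; reverse-transcribe, PCR-amplify, 6-FAM label, HpaI digest; separate fragments by capillary electrophoresis. Activity fitted both directions versus DMSO.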

[6] = molecular target: Hypoxia-inducible factor 1-alpha (Homo sapiens) (UniProt Q16665); experiment: ATG_HIF1a_CIS: Attagene CIS-FACTORIAL HepG2 Assay for human Hypoxia Inducible Factor 1 (HIF1A) (AID 2282951); conditions: HepG2 Attagene cis-factorial HIF1a reporter transcription; actives raise or lower the signal
Sequence of Hypoxia-inducible factor 1-alpha (Homo sapiens) (Q16665 whole entry, looked up, the tested form may be a part): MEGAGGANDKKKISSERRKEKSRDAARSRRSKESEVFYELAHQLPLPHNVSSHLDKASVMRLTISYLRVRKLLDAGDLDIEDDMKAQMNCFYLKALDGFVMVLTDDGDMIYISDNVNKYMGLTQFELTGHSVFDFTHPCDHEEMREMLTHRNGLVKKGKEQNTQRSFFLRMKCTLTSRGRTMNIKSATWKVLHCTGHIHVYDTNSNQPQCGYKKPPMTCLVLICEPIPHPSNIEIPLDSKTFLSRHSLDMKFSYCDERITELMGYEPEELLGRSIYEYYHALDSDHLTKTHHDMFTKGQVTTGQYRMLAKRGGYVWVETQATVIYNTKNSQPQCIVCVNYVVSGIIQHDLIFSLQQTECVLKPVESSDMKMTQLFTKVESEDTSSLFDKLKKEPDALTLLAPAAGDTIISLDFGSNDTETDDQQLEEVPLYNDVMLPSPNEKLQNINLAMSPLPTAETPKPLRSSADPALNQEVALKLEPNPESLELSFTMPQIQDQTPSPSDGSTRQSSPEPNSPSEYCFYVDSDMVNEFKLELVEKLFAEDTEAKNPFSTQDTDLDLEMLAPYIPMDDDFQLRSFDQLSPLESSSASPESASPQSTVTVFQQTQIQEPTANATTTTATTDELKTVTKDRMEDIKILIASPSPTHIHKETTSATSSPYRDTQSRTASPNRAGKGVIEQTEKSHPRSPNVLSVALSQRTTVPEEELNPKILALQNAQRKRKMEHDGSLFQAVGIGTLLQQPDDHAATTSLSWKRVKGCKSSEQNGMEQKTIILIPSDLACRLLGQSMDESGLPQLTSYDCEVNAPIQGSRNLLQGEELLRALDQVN
Method in brief: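 Transient MRTU transfection of human HepG2 liver cells, 24 h compound treatment, then total RNA isolation, oligo(dT) reverse transcription, PCR amplification, fluorescent labelling and capillary electrophoresis of reporter fragments. Gain or loss relative to DMSO.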

[7] = molecular target: Hepatocyte nuclear factor 6 (Homo sapiens) (UniProt Q9UBC0); experiment: ATG_HNF6_CIS: Attagene CIS-FACTORIAL HepG2 Assay for human Hepatocyte Nuclear Factor 6 (HNF6) (AID 2282952); conditions: HepG2 Attagene cis-factorial HNF6 reporter transcription; actives raise or lower the signal
Sequence of Hepatocyte nuclear factor 6 (Homo sapiens) (Q9UBC0 whole entry, looked up): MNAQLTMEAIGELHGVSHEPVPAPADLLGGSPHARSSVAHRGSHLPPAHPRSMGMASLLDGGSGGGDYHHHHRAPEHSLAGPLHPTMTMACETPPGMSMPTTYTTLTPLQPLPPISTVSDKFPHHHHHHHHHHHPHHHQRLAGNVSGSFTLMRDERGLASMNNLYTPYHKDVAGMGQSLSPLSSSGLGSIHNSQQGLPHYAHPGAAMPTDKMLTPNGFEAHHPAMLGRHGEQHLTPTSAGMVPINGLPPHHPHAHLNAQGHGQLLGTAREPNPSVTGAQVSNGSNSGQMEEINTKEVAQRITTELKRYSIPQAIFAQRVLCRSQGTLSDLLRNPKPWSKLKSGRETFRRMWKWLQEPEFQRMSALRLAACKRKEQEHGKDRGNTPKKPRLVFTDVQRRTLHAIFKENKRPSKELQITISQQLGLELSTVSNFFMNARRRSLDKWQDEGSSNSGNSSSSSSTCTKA
Method in brief: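 Activity values derive from bidirectional fitting against DMSO of reporter mRNA levels, measured by capillary electrophoresis of labelled RT-PCR products from HepG2 cells exposed 24 h.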

[8] = molecular target: Heat shock factor protein 1 (Homo sapiens) (UniProt Q00613); experiment: ATG_HSE_CIS: Attagene CIS-FACTORIAL HepG2 Assay for human Heat Shock Transcription Factor 1 (HSE) (AID 2282953); conditions: HepG2 HSE cis-reporter, Attagene RNA transcription; actives raise or lower the signal
Sequence of Heat shock factor protein 1 (Homo sapiens) (Q00613 whole entry, looked up, the tested form may be a part): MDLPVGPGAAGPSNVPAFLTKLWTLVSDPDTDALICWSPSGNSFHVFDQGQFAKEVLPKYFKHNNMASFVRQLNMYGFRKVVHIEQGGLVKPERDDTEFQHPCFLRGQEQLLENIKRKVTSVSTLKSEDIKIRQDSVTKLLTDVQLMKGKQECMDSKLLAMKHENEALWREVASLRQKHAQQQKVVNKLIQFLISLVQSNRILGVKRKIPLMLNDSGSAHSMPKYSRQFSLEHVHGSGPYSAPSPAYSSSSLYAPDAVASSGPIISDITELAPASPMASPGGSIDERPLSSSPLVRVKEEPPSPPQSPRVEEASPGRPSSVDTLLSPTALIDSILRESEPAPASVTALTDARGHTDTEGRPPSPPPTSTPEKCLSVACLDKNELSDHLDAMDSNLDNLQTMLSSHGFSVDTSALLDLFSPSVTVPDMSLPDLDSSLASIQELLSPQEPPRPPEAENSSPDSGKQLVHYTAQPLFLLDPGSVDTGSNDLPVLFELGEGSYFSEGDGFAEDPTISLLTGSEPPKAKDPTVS
Method in brief: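 Cells were transfected with cis-element-driven reporter constructs, dosed for 24 h, then total RNA was reverse-transcribed and reporter cDNA amplified, FAM-labelled and digested with HpaI. Fragments were resolved by capillary electrophoresis; gain or loss was fitted against DMSO.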

[9] = ATG_MRE_CIS: Attagene CIS-FACTORIAL HepG2 Assay for human Metal Responsive Element (MRE) (AID 2282954); conditions: HepG2 MRE cis-reporter transcription, Attagene multiplex; actives raise or lower the signal
Method in brief: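 RT-PCR/capillary electrophoresis readout of reporter mRNA, 24 h post-dosing, in HepG2 cells transfected with multiplexed cis-regulated reporter constructs. Gain or loss of signal fitted bidirectionally against DMSO baseline.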

[10] = ATG_PBREM_CIS: Attagene CIS-FACTORIAL HepG2 Assay for human Phenobarbital-responsive Enhancer Module (PBREM) (AID 2282955); conditions: HepG2 PBREM cis-reporter, Attagene multiplexed transcription; actives raise or lower the signal
Method in brief: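 Endogenous transcription factors in human liver HepG2 cells drive a PBREM cis-element reporter, whose transcript level after 24 h treatment is quantified by RT-PCR with capillary electrophoresis; activity fitted in both directions against DMSO.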

[11] = molecular target: Paired box protein Pax-6 (Homo sapiens) (UniProt P26367); experiment: ATG_Pax6_CIS: Attagene CIS-FACTORIAL HepG2 Assay for human Paired Box 6 (PAX6) (AID 2282956); conditions: HepG2 CIS-FACTORIAL PAX6 reporter transcription, RNA readout; actives raise or lower the signal
Sequence of Paired box protein Pax-6 (Homo sapiens) (P26367 whole entry, looked up): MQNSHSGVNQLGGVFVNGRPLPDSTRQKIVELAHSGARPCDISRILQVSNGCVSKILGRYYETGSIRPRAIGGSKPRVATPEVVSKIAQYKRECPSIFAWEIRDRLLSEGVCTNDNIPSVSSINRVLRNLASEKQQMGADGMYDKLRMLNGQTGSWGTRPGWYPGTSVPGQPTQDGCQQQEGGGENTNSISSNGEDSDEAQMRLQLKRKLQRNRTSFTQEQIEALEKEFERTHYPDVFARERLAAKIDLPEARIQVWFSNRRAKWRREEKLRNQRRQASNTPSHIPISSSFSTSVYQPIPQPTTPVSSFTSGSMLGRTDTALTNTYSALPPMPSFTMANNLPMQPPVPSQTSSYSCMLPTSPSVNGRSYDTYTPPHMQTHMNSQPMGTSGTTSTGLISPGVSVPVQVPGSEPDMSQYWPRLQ
Method in brief: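 DMSO-referenced bidirectional fits of reporter mRNA fluorescence; HepG2 with transient cis-promoter MRTUs, 24 h post-dose, RT-PCR plus capillary electrophoresis detection.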

[12] = ATG_PXRE_CIS: Attagene CIS-FACTORIAL HepG2 Assay for human Pregnane X Receptor Element (PXRE) (AID 2282957); conditions: HepG2 Attagene CIS-FACTORIAL PXRE reporter, mRNA; actives raise or lower the signal
Method in brief: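 Fluorescent capillary electrophoresis of amplified reporter cDNA gave the signal, collected 24 h after dosing HepG2 cells that held transfected cis-element reporter constructs.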

[13] = ATG_RORE_CIS: Attagene CIS-FACTORIAL HepG2 Assay for human RAR-related Orphan Receptor Element (RORE) (AID 2282959); conditions: HepG2 Attagene cis-factorial RORE reporter, mRNA; actives raise or lower the signal
Method in brief: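 Transient MRTU transfection of human HepG2 liver cells (FuGene 6); 24 h compound exposure; TriZol RNA, oligo(dT) RT, PCR, FAM labeling, HpaI cut, CE fragment analysis. DMSO = negative control/baseline.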

[14] = ATG_Sox_CIS: Attagene CIS-FACTORIAL HepG2 Assay for human SRY-box transcription factor (SOX) (AID 2282960); conditions: HepG2 Attagene cis-factorial SOX reporter, mRNA; actives raise or lower the signal
Method in brief: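 Endogenous factor activity in human liver HepG2 cells carrying transfected cis-regulated reporter units. RNA taken 24 h post-dose, reverse-transcribed, PCR-amplified and sized by capillary electrophoresis. Gain or loss of signal fitted relative to DMSO.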

[15] = molecular target: Transcription factor Sp1 (Homo sapiens) (UniProt P08047); experiment: ATG_Sp1_CIS: Attagene CIS-FACTORIAL HepG2 Assay for human Specificity Protein 1 (Sp1) (AID 2282961); conditions: HepG2 Sp1 cis-reporter transcription, actives raise or lower the signal
Sequence of Transcription factor Sp1 (Homo sapiens) (P08047 whole entry, looked up): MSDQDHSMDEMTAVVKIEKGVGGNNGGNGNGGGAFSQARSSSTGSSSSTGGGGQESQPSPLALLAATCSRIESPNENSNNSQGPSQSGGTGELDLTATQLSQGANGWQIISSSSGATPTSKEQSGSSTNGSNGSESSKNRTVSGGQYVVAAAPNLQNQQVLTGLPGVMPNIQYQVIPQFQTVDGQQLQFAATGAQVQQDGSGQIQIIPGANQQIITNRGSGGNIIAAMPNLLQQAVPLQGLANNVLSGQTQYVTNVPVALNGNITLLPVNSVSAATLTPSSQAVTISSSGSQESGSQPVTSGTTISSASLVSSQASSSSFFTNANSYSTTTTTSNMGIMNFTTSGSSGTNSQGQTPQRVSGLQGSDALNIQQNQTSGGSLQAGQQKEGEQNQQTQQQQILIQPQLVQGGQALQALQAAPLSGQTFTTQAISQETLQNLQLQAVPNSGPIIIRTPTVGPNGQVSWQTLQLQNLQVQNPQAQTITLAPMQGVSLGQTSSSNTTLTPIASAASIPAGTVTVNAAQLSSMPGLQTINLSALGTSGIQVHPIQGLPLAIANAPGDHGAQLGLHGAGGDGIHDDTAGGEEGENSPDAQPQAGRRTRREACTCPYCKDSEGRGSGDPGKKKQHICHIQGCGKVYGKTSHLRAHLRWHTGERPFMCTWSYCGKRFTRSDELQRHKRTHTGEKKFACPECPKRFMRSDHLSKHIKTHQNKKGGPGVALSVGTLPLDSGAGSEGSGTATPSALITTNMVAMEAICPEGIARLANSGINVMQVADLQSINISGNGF
Method in brief: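 Transient MRTU-transfected HepG2, 24 h compound exposure. Total RNA → oligo(dT) RT → PCR of reporter → 6-FAM primer extension → HpaI digest → CE. Endpoint fitted both directions vs DMSO.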

[16] = molecular target: Signal transducer and activator of transcription 3 (Homo sapiens) (UniProt P40763); experiment: ATG_STAT3_CIS: Attagene CIS-FACTORIAL HepG2 Assay for human Signal Transducer and Activator of Transcription 3 (STAT3) (AID 2282963); conditions: HepG2, Attagene cis-factorial STAT3 reporter transcription; actives raise or lower the signal
Sequence of Signal transducer and activator of transcription 3 (Homo sapiens) (P40763 whole entry, looked up, the tested form may be a part): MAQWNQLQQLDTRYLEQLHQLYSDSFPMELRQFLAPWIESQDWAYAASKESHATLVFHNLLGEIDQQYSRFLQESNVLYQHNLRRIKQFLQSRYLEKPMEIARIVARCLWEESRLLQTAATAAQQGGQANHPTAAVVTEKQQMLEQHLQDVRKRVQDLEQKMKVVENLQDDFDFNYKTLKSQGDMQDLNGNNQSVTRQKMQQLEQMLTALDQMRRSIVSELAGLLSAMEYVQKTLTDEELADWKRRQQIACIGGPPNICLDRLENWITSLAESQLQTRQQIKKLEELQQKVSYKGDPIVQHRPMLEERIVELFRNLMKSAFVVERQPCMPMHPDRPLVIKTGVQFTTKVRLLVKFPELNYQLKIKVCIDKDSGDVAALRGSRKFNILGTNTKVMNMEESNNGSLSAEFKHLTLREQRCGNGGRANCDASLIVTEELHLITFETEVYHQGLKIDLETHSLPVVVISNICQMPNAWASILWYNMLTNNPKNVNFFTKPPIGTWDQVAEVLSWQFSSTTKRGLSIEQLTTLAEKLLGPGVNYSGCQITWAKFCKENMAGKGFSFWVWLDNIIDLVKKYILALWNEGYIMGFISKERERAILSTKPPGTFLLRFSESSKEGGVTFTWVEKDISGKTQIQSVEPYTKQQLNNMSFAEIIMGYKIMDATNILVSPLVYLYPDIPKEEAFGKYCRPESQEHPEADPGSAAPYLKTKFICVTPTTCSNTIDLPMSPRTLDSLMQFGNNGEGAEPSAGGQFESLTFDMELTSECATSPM
Method in brief: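 Readout: fluorescent reporter mRNA fragments resolved by capillary electrophoresis. Setup: HepG2 transfected with MRTUs reporting endogenous transcription-factor activity, dosed 24 h. Gain or loss of signal fitted bidirectionally against DMSO control.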

[17] = ATG_TA_CIS: Attagene CIS-FACTORIAL HepG2 Assay for human TA Basal Promoter (AID 2282964); conditions: HepG2 Attagene CIS-factorial TA basal promoter reporter; actives raise or lower the signal
Method in brief: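 Steps: transfect HepG2 with MRTUs; dose 24 h; isolate RNA, DNase-treat, reverse-transcribe; PCR and FAM-label reporter cDNA; digest with HpaI 2h at 37 C; run capillary electrophoresis. Activity fitted both directions against DMSO.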

[18] = ATG_SREBP_CIS: Attagene CIS-FACTORIAL HepG2 Assay for human Sterol Regulatory Element Binding (SREBP) (AID 2282962); conditions: HepG2 Attagene cis-factorial SREBP reporter, mRNA; actives raise or lower the signal
Method in brief: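 In this cis-format assay, HepG2 liver cells express reporters controlled by promoter elements responsive to native transcription factors. Exposure lasts 24 h; reporter mRNA fluorescence from capillary electrophoresis gives the signal, fitted bidirectionally against DMSO.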

[19] = ATG_PPRE_CIS: Attagene CIS-FACTORIAL HepG2 Assay for human Peroxisome Proliferator-activated Response Element (PPRE) (AID 2282958); conditions: HepG2 PPRE cis-element reporter, Attagene transcription factor profiling; actives raise or lower the signal
Method in brief: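 HepG2, transient MRTU transfection (cis promoter elements, endogenous TFs). 24 h dosing. RNA → oligo(dT) RT → PCR → 6-FAM primer extension → HpaI digest → CE. Bidirectional fit vs DMSO.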

Measured: AC50

COc1ccccc1O
active: [12] 69.3 µM
not listed: [18] | [19]
inactive: all other assays above

CCCCN(CCO)CCO
not listed: [19]
inactive: all other assays above

C1=COCCC1
not listed: [10]
inactive: all other assays above

C=C(C)C(=O)OCCC[Si](OC)(OC)OC
not listed: [10] | [16]
inactive: all other assays above
